Assay outcomes as filed in PubChem.
ssDAF-12 act: activates DAF-12 receptor from parasite S. stercoralis | activation, % at 6.8 µM | AID 652126 | actives 1% (n = 370,000) | HEK293 ssDAF-12/GRIP1 lit1-tk-luc reporter, luminescence; % of 3 µM dafachronic acid response;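 active = activation above the mean over all tested compounds plus 3 SD, cut at about 0.9% in these data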;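 note: 0% = DMSO-only wells and 100% = 3 µM delta7-dafachronic acid wells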
hgDAF12 agonist: agonists of H. glycines DAF-12 nuclear receptor. HEK293 GAL4-hgDAF12 UAS-luciferase reporter, agonist luminescence; normalized to butyrate control. actives 1.8% (n = 370,000). activation, % at 6.8 µM;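 active = activation above a cutoff set at the mean of all screened compounds plus 3 SD, cut at about 10% in these data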;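 note: 0% = DMSO wells and 100% = sodium butyrate wells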
hcDAF-12 act: H. contortus DAF-12 activation, primary screen; HEK293 hcDAF-12 lit1-tk-luc reporter, luminescence; 0% DMSO, 100% Δ7-dafachronic acid; activation, % at 6.8 µM; actives 1.4% (n = 370,000); AID 652067;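 active = activation above the mean of all tested compounds plus 3 SD, cut at about 5.5% in these data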;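 note: 100% = response to 3 µM Δ7-dafachronic acid high control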
SMARCA2 act: activators of SMARCA2 function | MG213 cells, MMTV-luciferase reporter, dexamethasone, overnight | activation, % at 9.1 µM | actives 1% (n = 370,000) | AID 652017; in the data active = activation above about 7.8%;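 note: 0% = vehicle wells and 100% = reference activator wells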
DAX1 inh-1: NR0B1 (DAX1) inhibition. inhibition, % at 6.75 µM. actives 0.99% (n = 340,000). HEK293 Gal4-DAX1 luciferase reporter, luminescence. AID 504766;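 active = inhibition above the mean over all tested compounds plus 3 SD, cut at about 4.2% in these data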;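 note: 0% = DAX1-transfected cells with DMSO and 100% = empty-vector control cells with DMSO; inhibition shows as a rise in luminescence from relieved DAX1 repression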
Target sequence (P51843 207-470 limits assumed): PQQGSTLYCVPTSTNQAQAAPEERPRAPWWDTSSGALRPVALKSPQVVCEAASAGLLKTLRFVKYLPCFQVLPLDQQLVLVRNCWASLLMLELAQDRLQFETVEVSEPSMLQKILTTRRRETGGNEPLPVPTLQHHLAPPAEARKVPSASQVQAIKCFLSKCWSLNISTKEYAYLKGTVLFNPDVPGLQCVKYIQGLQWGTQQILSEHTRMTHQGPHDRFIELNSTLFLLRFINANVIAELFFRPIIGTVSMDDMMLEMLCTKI
DAX1 inh-2: blocks DAX1 repression of SF-1 activated StAR promoter | HEK293T StAR-luciferase reporter, SF-1/DAX-1 repression relief | inhibition, % at 6.8 µM | actives 1.1% (n = 370,000) | AID 652010;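 active = inhibition above the mean over all tested compounds plus 3 SD, cut at about 3.6% in these data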;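 note: 0% = DAX-1 cells with DMSO and 100% = cells lacking DAX-1 with DMSO; higher inhibition means more luminescence from relief of DAX-1 repression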
Starred values were filed as active, the others as inactive; . = no result given. Sampled rows, rich in hits. Any-hit rate of the full collection: about 4.8%.

SMILES | ssDAF-12 act | hgDAF12 agonist | hcDAF-12 act | SMARCA2 act | DAX1 inh-1 | DAX1 inh-2
C/C(=N/O)c1no[n+]([O-])c1/C(C)=N\O | -0.9 | 0.4 | -0.7 | -4.0 | 7.2* | -0.2
O=C1NCCc2c1[nH]c1ccccc21 | -0.7 | -1.1 | -2.1 | -2.0 | 0.8 | -0.4
Cc1cc(C(=O)NNc2ccccc2F)no1 | -0.5 | -0.7 | -1.2 | -2.0 | 7.2* | 0.1
CCc1noc(C)c1C(=O)NNC(=O)c1nn(CC)c(=O)c2ccccc12 | -1.2 | 0.8 | 0.4 | -1.8 | 5.2* | -1.5
CCOc1cc(NC(=S)NCc2ccco2)c(OCC)cc1NC(C)=O | -0.3 | 0.5 | -0.6 | 2.8 | 0.3 | -0.1
O=C(CSc1nccc(=O)[nH]1)Nc1ccc2c(c1)OCCO2 | 0.1 | 11.2* | 1.5 | 7.1 | 4.8* | 1.3
CC(=O)Nc1ccc(/C=N/OCC(=O)Nc2ccc(C)cc2)cc1 | -0.3 | 11.5* | 2.4 | 3.3 | 0.7 | 0.5
CC1(C(=O)Nc2ccc3c(c2)OCCO3)CCN1C(=O)C1(c2ccccc2)CC1 (centres undefined) | -1.4 | -2.0 | -0.7 | -1.2 | . | 0.0
COc1ccc(S(=O)(=O)N(CC(=O)NCc2ccco2)c2ccccc2)cc1OC | -0.9 | -2.5 | -0.1 | 2.0 | -0.4 | -0.9
COCc1cc(OC)nc(-c2csc(C)n2)n1 | -1.7 | 1.2 | -1.0 | 7.0 | 6.4* | 0.6
COc1cccc(CN2CCN(Cc3nc4c(s3)CCCC4)CC2CCO)c1 (centres undefined) | -1.4 | 0.6 | -1.0 | 0.1 | -1.1 | -1.0
COc1ccccc1NCCC(=O)OCC(=O)NC1CC1 | -1.2 | 3.0 | 0.7 | -0.4 | 0.8 | 0.3
CC(C)N(C)c1ncnc2c1ncn2[C@H]1CN(Cc2ccc3c(c2)OCO3)C[C@@H](CO)O1 | -1.2 | 2.7 | -1.0 | -2.0 | . | -1.0
Cc1nn(C)c(C(=O)N2CCc3ccccc32)c1Br | 0.6 | -0.3 | 5.0 | -4.0 | 0.2 | -0.1
CCCCOC(=O)c1ccc(NC(=S)N2CCN(c3ncc4c(=O)c(C(=O)O)cn(CC)c4n3)CC2)cc1 | -1.1 | -2.7 | -2.4 | -0.9 | 4.3* | -0.1
COc1ccc(N/C=C/C(=O)c2ccc(OC)c(OC)c2)cc1 | -1.3 | -0.6 | -1.4 | -1.2 | 1.1 | 0.1
Cc1ccc(C(=O)N=c2sccn2C)cc1S(=O)(=O)N1CCOCC1 | -0.3 | 5.6 | 1.3 | 3.4 | -0.4 | 3.7*
O=C(O)CSc1nnc2n(-c3ccccc3)c(=O)c3ccccc3n12 | -0.8 | -2.8 | -0.7 | -2.4 | 5.4* | -0.2
O=C(N/N=C1\CC(c2ccccc2)Oc2ccccc21)c1ccccn1 (centres undefined) | -1.2 | 1.0 | 3.7 | 3.6 | 0.0 | 3.8*
Cc1ccc(-c2ccc(CCC(=O)O)o2)cc1 | 2.6* | 0.0 | -1.1 | 2.4 | -0.1 | -0.1
O=C(/C=C/Nc1ccc(F)cc1)c1ccc(Br)cc1 | 0.2 | 11.3* | 2.8 | 6.9 | 2.4 | 3.1
Cn1cnc([N+](=O)[O-])c1Cl | 0.0 | 0.5 | -1.5 | -5.1 | . | -0.8
CC1CC(C)CN(c2oc(Cc3ccccc3)nc2C#N)C1 (centres undefined) | -1.7 | -3.3 | -2.4 | -1.0 | -0.7 | 0.0
O=C(/C=C/c1ccccc1)NCCOc1ccccc1 | -0.4 | 5.7 | 1.9 | 7.8* | 2.3 | 0.8
Cc1cc(C(=O)NCc2cccs2)no1 | -1.6 | 2.5 | -0.1 | -1.0 | 0.6 | 0.1
O=C(Nc1ccc(-c2nc3ccc(NC(=O)c4cccs4)cc3[nH]2)cc1)c1cccs1 | -2.3 | -10.6 | -4.6 | 9.1* | -2.3 | 1.3
CCc1ccc(Nc2nnc(SCC(=O)NCCN3C(=O)CSC3=O)s2)cc1 | -0.4 | 12.1* | 2.3 | 4.1 | -0.8 | 1.4
O=C1N(Cc2cccc(Cl)c2)C[C@@H]2C[C@@H](c3cccc4ncccc34)N3CCC[C@@]123 | -2.1 | -2.8 | -2.2 | -3.4 | -1.7 | -1.0
CC(C)(C)c1nnc(NC(=O)Nc2ccc(Cl)cc2)s1 | -0.3 | 2.5 | -0.5 | 1.4 | 2.1 | -0.2
CCCCOc1ccc(CC(=O)NCC(=O)O)cc1 | -1.4 | -2.3 | -0.7 | -0.9 | 4.9* | 0.0
